Source: the supplement of paper PMC6555819

Tests used:
Experiment in all cases: PBM binding z-score (relative to random genomic background probes); higher = stronger binding; sequences stand for … in GC…GCGATTGACAGCGTAGAATGAAGG
[1] = system: FXR:RXRa (NR concentration 270 nM, RXRa partner concentration 90 nM)
How it was run: (§1)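 Ligand-free nuclear receptor dimers were bound for 1 h to custom Agilent 4×180K protein-binding microarrays. Detection used antibodies against each partner (one per run). Binding z-scores rest on regression-normalized fluorescence, with random background probes as the reference.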

[2] = system: LXRa:RXRa (NR concentration 270 nM, RXRa partner concentration 90 nM)
How it was run: as §1

[3] = system: LXRa homodimer (NR concentration 270 nM)
How it was run: as §1

[4] = system: LXRb:RXRa (NR concentration 270 nM, RXRa partner concentration 90 nM)
How it was run: as §1

[5] = system: LXRb homodimer (NR concentration 270 nM)
How it was run: as §1

[6] = system: PPARa:RXRa (NR concentration 270 nM, RXRa partner concentration 90 nM)
How it was run: as §1

[7] = system: PPARg:RXRa (NR concentration 180 nM, RXRa partner concentration 90 nM)
How it was run: as §1

[8] = system: PPARg:RXRa 270nM:90nM, anti-RXR (NR concentration 270 nM, RXRa partner concentration 90 nM)
How it was run: as §1

[9] = system: PPARg:RXRa 30nM:10nM, anti-RXR (NR concentration 30 nM, RXRa partner concentration 10 nM)
How it was run: as §1

[10] = system: PPARg:RXRa 90nM:30nM, anti-RXR (NR concentration 90 nM, RXRa partner concentration 30 nM)
How it was run: as §1

[11] = system: PPARg:RXRa DBDmut IVT, anti-RXR (DBD mutation: RXRa K156A/R161A, NR concentration 270 nM, RXRa partner concentration 90 nM)
How it was run: as §1

[12] = system: PPARg:RXRa IVT, anti-PPARg (NR concentration 270 nM, RXRa partner concentration 90 nM)
How it was run: as §1

[13] = system: PPARg DBDmut:RXRa IVT, anti-PPARg (DBD mutation: PPARg1 K132A/R137A, NR concentration 270 nM, RXRa partner concentration 90 nM)
How it was run: as §1

[14] = system: PPARg DBDmut IVT, anti-PPARg (DBD mutation: PPARg1 K132A/R137A, NR concentration 270 nM)
How it was run: as §1

[15] = system: PPARg homodimer (NR concentration 180 nM)
How it was run: as §1

[16] = system: PXR:RXRa (NR concentration 270 nM, RXRa partner concentration 90 nM)
How it was run: as §1

[17] = system: PXR homodimer (NR concentration 270 nM)
How it was run: as §1

[18] = system: RARa:RXR (NR concentration 270 nM, RXRa partner concentration 90 nM)
How it was run: as §1

[19] = system: RARa homodimer (NR concentration 270 nM)
How it was run: as §1

[20] = system: RARb:RXRa (NR concentration 270 nM, RXRa partner concentration 90 nM)
How it was run: as §1

Row | Sequence | PBM binding z-score [1] | PBM binding z-score [2] | PBM binding z-score [3] | PBM binding z-score [4] | PBM binding z-score [5] | PBM binding z-score [6] | PBM binding z-score [7] | PBM binding z-score [8] | PBM binding z-score [9] | PBM binding z-score [10] | PBM binding z-score [11] | PBM binding z-score [12] | PBM binding z-score [13] | PBM binding z-score [14] | PBM binding z-score [15] | PBM binding z-score [16] | PBM binding z-score [17] | PBM binding z-score [18] | PBM binding z-score [19] | PBM binding z-score [20]
1 | TCATATAGGTACTACAGGTGAAAGTCGGCATCTA | 0.842 | 1.92 | 0.924 | 1.03 | 0.0353 | 1.4 | 0.768 | 2.18 | 3.93 | 2.89 | 2.86 | 1.16 | 0.618 | 1.02 | 0.506 | 0.663 | 0.0757 | 0.847 | 0.606 | 0.472
2 | TTACCAAGGTGGAGGTCGTTGATCCCTCTGTAGA | 1.68 | 1.96 | 0.12 | 1.66 | -0.0737 | 1.7 | 0.691 | 2.12 | 0.972 | 1.4 | -0.0945 | 0.927 | -0.0829 | 0.467 | 0.494 | 1.37 | -0.028 | 1.58 | -0.0306 | 0.92
3 | GCAGGCAGGTGAAACGCAGGTAACTCAGGGTGGC | 0.782 | 0.881 | -0.513 | -0.67 | -0.423 | 0.341 | 0.206 | -0.46 | -0.909 | -0.6 | 1.12 | 0.912 | -1 | -1.1 | -0.662 | -0.0371 | -1.2 | 0.429 | -0.796 | 0.562
4 | CTCGAAAGGTCGTGCTGAGGTGAGTATACCAAAC | 4.89 | 3.82 | 0.000478 | 3.31 | -0.153 | 4.82 | 2.58 | 3.85 | 1.23 | 2.67 | 0.827 | 1.96 | 0.22 | 0.0024 | 1.84 | 3.61 | 0.222 | 4.16 | -0.373 | 3.93
5 | ATCTCTAGGTGAGACTCAGTTCAGTGAAGAACGC | 0.247 | 0.206 | 0.00794 | 0.271 | 0.0417 | 0.953 | 0.798 | 0.846 | 0.146 | 0.412 | 4.55 | 3.85 | 0.96 | -0.0812 | -0.0769 | 1.31 | 0.653 | 0.361 | 0.0758 | 0.707
6 | CCGACTGGGGCATAAGTTTACCATAAGCCAGCCC | -0.352 | -0.207 | -0.448 | -0.337 | -0.91 | 0.222 | 1.66 | 2.44 | 0.241 | 1.74 | 3.09 | 2.55 | -0.897 | -1.31 | 0.107 | -0.336 | -0.547 | -0.262 | -0.566 | 0.68
7 | ACTATTAGTTGACTTAGGGCAACCCATACGACGC | 0.287 | 0.126 | 0.344 | 0.24 | 0.53 | 0.137 | 1.03 | 0.234 | 0.457 | 0.203 | 0.51 | 0.696 | 0.977 | 1.6 | 0.67 | 0.18 | 0.375 | 0.59 | 1.02 | 0.823
8 | ATCGAAAGGTCGAGGTGAGTAGAGAGAAAGGGAA | 4.27 | 3.47 | 0.0492 | 2.46 | 0.462 | 4.49 | 3.29 | 3.59 | 1.45 | 2.36 | 0.416 | 2.34 | 1.55 | 0.427 | 1.76 | 2.19 | 0.327 | 3.31 | 1.21 | 4.11
9 | ATCTCTAGTTAAAGTTCAGTGAAAGATCGATAGA | 1.49 | 2.07 | 2.94 | 1.57 | 1.33 | 1.78 | 1.74 | 3.2 | 1.74 | 2.89 | 0.143 | 0.671 | 0.424 | 1.48 | 2.14 | 2.29 | 2.21 | 1.41 | 2.45 | 2.61
10 | TCGAGTAGGTTAGTCGGGGCATACAGCCAACATA | 0.288 | 0.232 | -0.353 | 0.458 | -0.174 | 0.913 | 0.365 | 0.998 | 1.25 | 1.07 | 2.34 | 1.89 | -0.401 | -0.126 | -0.0659 | 0.333 | 0.0501 | 0.379 | -0.329 | 0.592
11 | TAGCCTAGGTCATTGGGCCAGTATTGTACGCATC | 4.48 | 3.6 | 0.903 | 2.28 | 0.642 | 3.66 | 3.19 | 3.33 | 1.04 | 2.35 | 2.88 | 3.82 | 0.545 | -0.273 | 1.88 | 1.57 | -0.247 | 2.41 | -0.7 | 3.58
12 | TCTTGTAGATCAAGCAGGTTAAGGAAGCCTGAGT | 0.133 | 0.211 | -0.315 | 0.139 | -0.226 | 0.674 | -0.544 | 1.08 | 2.6 | 1.8 | 1.51 | 0.345 | 0.213 | -0.0431 | -0.0432 | 0.142 | 0.105 | 0.407 | -0.315 | 0.0755
13 | CCTGCTAGATCAATGGTCAGCTAAAGCAGCTCGC | -0.932 | -0.902 | -0.811 | -0.945 | -0.566 | -0.697 | -0.182 | 0.115 | -0.8 | -0.292 | -0.539 | -0.867 | -1.21 | -1.31 | -0.942 | -0.879 | -0.691 | -0.744 | -0.962 | -0.116
14 | TCCAGTTGGTCAAAGGTCACACACTCGAAATGCG | 6.2 | 5.79 | 3.85 | 5.42 | 1.6 | 6.51 | 11 | 9.65 | 9.86 | 10.3 | 3.32 | 6.12 | 2.97 | 1.98 | 5.35 | 6.28 | 2.67 | 7.69 | 3.44 | 5.08
15 | AGTCAAACTTCATCTAGGTAACGTAAGATATGCT | -0.0376 | -0.223 | -0.295 | 0.127 | 0.1 | -0.0609 | 0.882 | 0.333 | 0.414 | 0.33 | 0.952 | 1.7 | 1.48 | 0.721 | -0.505 | -0.365 | 0.02 | -0.125 | 0.222 | 0.212
